{"source": "PubChem BioAssay (NCI)", "note": "Several values for one entry are separate records, joined by “and”; a condition that tells them apart may be missing. Equal entries are not always repeated. About 83,000 compounds went through this panel and 20% of them were active in at least one assay; those are over-represented in the sample as a whole.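 Plates (96-well) were seeded with cells, treated with compound at one concentration, and incubated for 48 hours before percent growth was determined.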 Activity calls are given as the source filed them. How the source made its calls: active means growth percent below 10; inactive means the rest.", "data": [{"system": "MDA-MB-231 breast", "assay": "NCI-60 one-dose screen, 48 h (100 = growth as untreated, 0 = no growth, -100 = all killed)", "details": "10 µM unless noted", "values": [{"smiles": "ON=C1CCCCCCCC1", "growth": "107% (inactive) and 123% (inactive)"}, {"smiles": "CCOC(=O)N(O)c1ccc(/C=C/c2ccccc2)cc1", "growth": "67.3% (inactive) and 54% (inactive)"}, {"smiles": "O=S(=O)(O)c1ccc(N=Nc2ccc(N=Nc3cccc4ccccc34)c(S(=O)(=O)O)c2)cc1", "growth": "80.3% (inactive)"}, {"smiles": "COc1ccc(-c2nn3c(-c4cc(F)c(Cl)cc4Cl)nnc3s2)cc1", "growth": "55.2% (inactive)"}, {"smiles": "CCc1c2c(nc3ccc(OCc4ccc(B5OC(C)(C)C(C)(C)O5)cc4)cc13)-c1cc3c(c(=O)n1C2)COC(=O)[C@]3(O)CC", "growth": "34.2% (inactive)"}, {"smiles": "O=C(O)c1ccccc1Cc1ccc(F)c2ccccc12", "growth": "115% (inactive) and 106% (inactive)"}, {"smiles": "CCCCC1COc2cccc3c2N1C=C/C3=C\\C(=O)N(C)c1cccc(Cl)c1", "note": "(stereo not drawn)", "growth": "103% (inactive)"}, {"smiles": "COc1ccc(/C=C2\\COc3ccc(O)c(O)c3C2=O)c(OC)c1OC", "growth": "-2.18% (active)"}, {"smiles": "CC12OC(CC(O)C1O)n1c3ccccc3c3c4c(c5c6ccccc6n2c5c31)C(=O)N(CCN1CCOCC1)C4=O", "note": "(stereo not drawn)", "growth": "44.2% (inactive)"}, {"smiles": "COc1ccc(/C=N/C2=C(C#N)C(c3ccccc3)c3c(ccc4ccccc34)O2)cc1", "note": "(stereo not drawn)", "growth": "33.4% (inactive)"}, {"smiles": "COc1ccc(-c2cc3cnc4ccccc4c3oc2=O)cc1", "growth": "88.2% (inactive)"}, {"smiles": "O=C(/C=C/c1ccc(F)cc1)Nc1ncc(Cc2ccc(F)cc2)s1", "growth": "75.7% (inactive)"}, {"smiles": "COc1cc(/C=C2\\CCC/C(=C\\c3cc(CN4CCCC4)c(O)c(OC)c3)C2=O)cc(CN2CCCC2)c1O", "growth": "12.5% (inactive)"}]}]}
